The panel holds about 83,000 compounds, 20% with a hit somewhere; the sample as a whole holds those more often.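 Negative percent growth values reflect cell death: -40 means 40% of the cells present at the start died, and -100 means all died.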 Calls of active or inactive are those of the source. Rule for the calls: active = growth percent below 10; inactive = the rest.

This experiment has as its system UACC-257 melanoma. The experiment can be described thus: NCI-60 one-dose screen, 48 h (100 = growth as untreated, 0 = no growth, -100 = all killed). Conditions: 10 µM unless noted.
Take `COc1ccc(C2=Nc3c(N)ncnc3NC(c3ccc4c(c3)OCO4)C2)cc1` (centres undefined): the growth is 116% (inactive).
As for `COc1ccc2occ(C3=C(c4c[nH]c5ccccc45)C(=O)N(O)C3=O)c2c1`, the growth is 99% (inactive).
As to `NCCCNc1nc2ccccc2c2c(=O)c3cccc(Cl)c3sc12`, the growth is 72.8% (inactive).
As for `O=c1c2cc(F)ccc2sc2c(NCCN3CCCCC3)nc3ccccc3c12`, the figure is 65.1% (inactive).
Regarding `Cc1ccc2c(c1)Sc1c(ccc3ccccc13)N2`, the growth was 80.4% (inactive).
In the case of `CCCCCCCCCCCCCCCCCCOc1ccc(CC(=O)OCC[N+]2(C)CCCC2)cc1` it was 107% (inactive); in that of `CC(=O)OC[C@H]1OC(Sc2sc(C(=O)c3ccc(Br)cc3)c(N)c2-c2nc3ccccc3s2)[C@H](OC(C)=O)[C@@H](OC(C)=O)[C@@H]1OC(C)=O` (some centres undefined), 80.1% (inactive); in that of `O=C(O)c1ccc2c(c1)CCC2`, 105% (inactive).
In the case of `COc1ccc(-c2[nH]c(=S)n(C(CC3(C)NCC(=O)N3n3c(-c4ccccc4)cc(C)nc3=S)c3ccc(OC)cc3)c(=O)c2Br)cc1` (centres undefined) it was 88.9% (inactive).
For `C[C@H](NC(=O)[C@@H]1CSSC[C@@H](NC(=O)c2nc3ccccc3cc2O)C(=O)NCC(=O)N1C)c1ccccc1`, the growth was 60.9% (inactive).
In the case of `CCc1ccccc1-n1c(-c2ccc(Cl)cc2)cc(-c2ccc(Cl)cc2)c(C#N)c1=O` it was 98.6% (inactive); in that of `COCCc1ccc(OCC(O)CNC(C)C)cc1` (centres undefined), 96.3% (inactive); in that of `COc1ccc(/C=C/c2c(C(=O)/C=C/c3cccs3)c(C)nc3ccccc23)cc1`, 83.8% (inactive).
On to `COc1ccc(-c2nc3c(N)c(CO)c(C)nc3o2)cc1`, for which the growth is 101% (inactive).
